HttQ103 aggreg: mutant huntingtin aggregation inhibition. AID 1688. PC12 HttQ103-GFP aggregates, Acumen cytometry, 40 h. 220,000 tested, 1.1% active. Potency, µM (titrated, usually from 46.1 µM), actives largely listed as inhibitors; also: nearly all actives have a fitted effect of over 60% in size
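Ecdysone-promoter PC12 model expressing HTT exon 1 Q103 fused to GFP, induced by tebufenozide at 100 nM final. Compounds titrated; aggregates sized 1–25 µm scored on a 488 nm laser cytometer.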
HTT cytoprotect: protects HTT-Q103 PC12 cells, measured by ATP; AID 1471; Potency, µM (titrated, usually from 56.4 µM), usual class: activators; PC12 HTT-Q103 induced, cytoprotection, ATP luminescence, 40 h; 230,000 tested, 0.14% active; also: nearly all actives have a fitted effect of over 45% in size
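Stable PC12 Q103-GFP cells in serum-supplemented, phenol red-free DMEM; induction by tebufenozide at 100 nM final; compound dose series; cell viability quantified luminescently from ATP.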
ALDH1A1 block: blocks purified human ALDH1A1 activity; P00352; Purified ALDH1A1, NADH fluorescence, propionaldehyde substrate; Potency, µM (top dose mostly 75.3 µM), usual class: inhibitors; 220,000 tested, 7.3% active; AID 1030; active = well fitted inhibition curve with a large enough effect, not every such curve was filed as active; inconclusive = small, poorly fitted or top-dose-only effect, or another doubt; inactive = no such curve, though single readings can be large or run the other way
Target sequence (P00352 whole entry, looked up): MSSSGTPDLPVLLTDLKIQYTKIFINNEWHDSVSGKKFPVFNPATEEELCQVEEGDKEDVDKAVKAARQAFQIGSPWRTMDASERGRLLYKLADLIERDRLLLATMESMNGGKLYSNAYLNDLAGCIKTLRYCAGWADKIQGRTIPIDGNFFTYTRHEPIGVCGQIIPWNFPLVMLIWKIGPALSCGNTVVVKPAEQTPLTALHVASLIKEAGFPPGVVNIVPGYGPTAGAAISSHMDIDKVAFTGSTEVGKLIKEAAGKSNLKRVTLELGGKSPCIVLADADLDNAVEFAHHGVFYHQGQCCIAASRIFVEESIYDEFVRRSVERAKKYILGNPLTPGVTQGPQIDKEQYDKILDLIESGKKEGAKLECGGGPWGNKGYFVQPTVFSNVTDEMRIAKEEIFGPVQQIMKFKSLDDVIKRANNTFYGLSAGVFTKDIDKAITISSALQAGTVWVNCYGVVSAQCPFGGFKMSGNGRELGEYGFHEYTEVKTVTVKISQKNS
KinaseGlo FLuc: blocks Kinase-Glo luciferase, a counter-screen artifact; 200,000 tested, 0.28% active; Q27757; AID 1379; Potency, µM (series often up to 38.3 µM), most hits filed as inhibitors; Kinase-Glo luciferase, ATP luminescence, 8 min; also: nearly all actives have a fitted effect of over 60% in size
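Substrate mix (final 50 mM imidazole pH 7.2, 50 mM KCl, 7 mM MgCl2, 10 uM ATP, 0.01% Tween 20, 0.05% BSA) plus pin-tool compound, then Kinase-Glo detection mix; 8 min ambient, luminescence read.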
HPGD block: blocks human HPGD enzyme activity | purified HPGD, NADH fluorescence kinetic, PGE2 substrate | Potency, µM, actives largely listed as inhibitors | P15428 | 150,000 tested, 4.3% active; active = well fitted inhibition curve with a large enough effect, not every such curve was filed as active; inconclusive = small, poorly fitted or top-dose-only effect, or another doubt; inactive = no such curve, though single readings can be large or run the other way
Target sequence (P15428 whole entry, looked up): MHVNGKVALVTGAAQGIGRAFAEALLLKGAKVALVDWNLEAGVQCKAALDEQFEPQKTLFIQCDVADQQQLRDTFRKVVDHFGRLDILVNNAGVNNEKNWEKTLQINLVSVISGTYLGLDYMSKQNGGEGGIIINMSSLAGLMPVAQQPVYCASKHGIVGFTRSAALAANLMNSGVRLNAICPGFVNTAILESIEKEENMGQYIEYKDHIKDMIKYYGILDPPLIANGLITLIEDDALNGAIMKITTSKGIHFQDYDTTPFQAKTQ
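NADH formation kinetics: reaction with 30 uM PGE2 and 1 mM NAD+ (final), 20 nM enzyme, Tris-HCl pH 8 with Tween 20, after 15 min compound preincubation at room temperature. Fluorescence change, last versus first of five reads.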
Lamin A splicing: modulators of lamin A splicing; HeLa LMNA splicing GFP/RFP minigene ratio, 48 h; Potency, µM (doses to about 46.1 µM), most hits filed as inhibitors; 200,000 tested, 0.01% active; active = well fitted inhibition curve with a large enough effect in the signal ratio, with a control signal flat, not every such curve was filed as active; inconclusive = small, poorly fitted or top-dose-only effect, or effect the other way, or a change in a side signal; the % refers to the signal ratio
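S3 HeLa stable clones carrying a lamin A-EGFP splicing minigene plus DsRed2 were seeded at 600 cells/well in Opti-MEM with 2% FBS, pin-dosed and incubated 48 h at 37°C. Acumen cytometry (488 nm) gave the GFP/RFP total-intensity ratio.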
Hits are given with their value; [ ] = remark or other dose. A selection: hits, their analogues and other compounds. The true share with any hit is near 9%. Unless noted, calls follow the shape of the dose curve; as a rule, active = well fitted curve in the direction sought with a large enough effect; inconclusive = small, poorly fitted or top-dose-only effect, or another doubt; inactive = no such curve, though single readings can be large; an effect the other way counts as inactive or inconclusive.

Results for COCCNS(=O)(=O)c1ccc(-c2ccc(S(=O)(=O)NCCOC)cc2)cc1 ?
HttQ103 aggreg: inactive; HTT cytoprotect: inactive[0.074 µM]; ALDH1A1 block: inconclusive; KinaseGlo FLuc: inactive; HPGD block: 11.2µM; Lamin A splicing: inconclusive

How did Cn1c(=O)[nH]c(=O)c2c1nc(Br)n2Cc1ccccc1Cl do in these assays?
HttQ103 aggreg: inactive; HTT cytoprotect: inactive[10 µM]; ALDH1A1 block: inactive; KinaseGlo FLuc: inactive; HPGD block: inactive; Lamin A splicing: inactive

Results for Cc1nc2nc[nH]c2cc1Br ?
HttQ103 aggreg: inactive; HTT cytoprotect: inactive; ALDH1A1 block: inactive; KinaseGlo FLuc: inactive; HPGD block: inactive; Lamin A splicing: inactive

How did O=C1/C(=C\c2ccco2)SC(=S)N1c1ccccc1 do in these assays?
HttQ103 aggreg: inactive; ALDH1A1 block: 8.91µM; KinaseGlo FLuc: inactive; HPGD block: inactive; Lamin A splicing: inactive

What do the screens show for `CCNc1ccc(S(=O)(=O)N(C)C)cc1NCC(=O)Nc1ccccc1F`?
HttQ103 aggreg: inactive; HTT cytoprotect: inactive[10 µM]; ALDH1A1 block: 20µM; KinaseGlo FLuc: inactive; HPGD block: inactive; Lamin A splicing: inactive

What do the screens show for `Cc1ccc(S(=O)(=O)Oc2ccc(/C=C(/NC(=O)c3ccccc3)C(=O)NCCC(=O)O)cc2)cc1`?
HttQ103 aggreg: inactive[9.22 µM]; HTT cytoprotect: inactive[10 µM]; ALDH1A1 block: 2.5µM; KinaseGlo FLuc: inactive; Lamin A splicing: inactive

What do the screens show for `N[C@@H](Cc1ncccn1)C(=O)O`?
HTT cytoprotect: inactive[10 µM]; ALDH1A1 block: inactive[13.5 µM]; KinaseGlo FLuc: inactive[7.66 µM]; HPGD block: inactive

Results for COc1ccc2c3c(cccc13)C(=O)N(O)C2=O ?
HttQ103 aggreg: inconclusive; ALDH1A1 block: inconclusive; KinaseGlo FLuc: inactive; HPGD block: inactive; Lamin A splicing: inconclusive

What do the screens show for `CC(=O)Nc1ccc2c(c1)n(C)c(=O)n2C`?
HttQ103 aggreg: inactive; HTT cytoprotect: inactive; ALDH1A1 block: inactive; KinaseGlo FLuc: inactive; HPGD block: inactive; Lamin A splicing: inactive

What do the screens show for `COc1ccc(NC(=O)c2cccc(S(=O)(=O)N3CCc4ccccc43)c2)cn1`?
HttQ103 aggreg: inactive; HTT cytoprotect: inactive; ALDH1A1 block: 3.16µM; KinaseGlo FLuc: inactive; Lamin A splicing: inactive

Results for COC(=O)CSc1ccc(S(=O)(=O)N2CCCCCC2)cc1[N+](=O)[O-] ?
HttQ103 aggreg: inactive; HTT cytoprotect: inactive; ALDH1A1 block: 10µM; KinaseGlo FLuc: inactive

How did CCN(CCO)c1nc(SC)nc2c1sc1nc(-c3ccco3)c3c(c12)CCC3 do in these assays?
HttQ103 aggreg: inconclusive; HTT cytoprotect: inactive; ALDH1A1 block: 2µM; KinaseGlo FLuc: inactive; HPGD block: inconclusive; Lamin A splicing: inconclusive

What do the screens show for `COc1cc(/C=C2\SC(c3ccccc3)=NC2=O)cc(Cl)c1O`?
HttQ103 aggreg: inactive[9.22 µM]; HTT cytoprotect: inactive; ALDH1A1 block: 5µM; KinaseGlo FLuc: inconclusive

Results for Cc1cc(C)nc(SCC(=O)Nc2ccccc2[N+](=O)[O-])n1 ?
HttQ103 aggreg: inactive; HTT cytoprotect: inactive; ALDH1A1 block: inactive; KinaseGlo FLuc: inactive; HPGD block: inactive; Lamin A splicing: inactive

Results for CN(C)S(=O)(=O)c1ccc(Cl)c(C(=O)NCc2ccco2)c1 ?
HttQ103 aggreg: inactive; HTT cytoprotect: inactive[10 µM]; ALDH1A1 block: inconclusive; KinaseGlo FLuc: inactive; HPGD block: inactive; Lamin A splicing: inactive

What do the screens show for `CC(=O)c1cc(NC(=O)c2cccc(C(F)(F)F)c2)c(=O)oc1C`?
HttQ103 aggreg: inconclusive; HTT cytoprotect: inactive; ALDH1A1 block: 3.5µM; KinaseGlo FLuc: inactive

Results for CCOC(=O)c1c(N)sc2c1CCCC2 ?
HttQ103 aggreg: inactive; HTT cytoprotect: inactive; ALDH1A1 block: 20µM; KinaseGlo FLuc: inactive; HPGD block: inconclusive; Lamin A splicing: inactive

How did CCOC(=O)C1=C(CC)Nc2ccccc2N/C1=N\S(=O)(=O)c1ccc2ccccc2c1 do in these assays?
HttQ103 aggreg: inconclusive; ALDH1A1 block: inactive; KinaseGlo FLuc: inactive

Results for Cc1nn(-c2ccccc2)nc1CNC(=O)c1ncoc1-c1ccccc1 ?
HttQ103 aggreg: inactive[9.22 µM]; HTT cytoprotect: inactive[10 µM]; ALDH1A1 block: inactive; Lamin A splicing: inactive

What do the screens show for `O=C(COS(=O)c1ccccc1)Nc1cc(Cl)ccc1N1CCOCC1` (configuration not stated)?
HttQ103 aggreg: inactive[9.22 µM]; HTT cytoprotect: inactive; ALDH1A1 block: 1.3µM; KinaseGlo FLuc: inactive

Results for CCN1CCS/C1=C/C=C/C1=[N+](CC)CCS1 ?
HttQ103 aggreg: 0.5µM; HTT cytoprotect: inactive[10 µM]; KinaseGlo FLuc: inactive; HPGD block: inactive; Lamin A splicing: inconclusive

Results for CCN1CCc2c(sc(NC(=S)NC(=O)c3ccc(Cl)cc3)c2C(N)=O)C1 ?
HttQ103 aggreg: inactive[9.22 µM]; HTT cytoprotect: inactive[10 µM]; ALDH1A1 block: 10µM

What do the screens show for `Cn1c(CNc2nc(-c3ccccc3)cs2)nnc1SCC(=O)OC1CCCCC1`?
HttQ103 aggreg: inactive; HTT cytoprotect: inactive[10 µM]; ALDH1A1 block: inactive; KinaseGlo FLuc: inactive; HPGD block: inactive; Lamin A splicing: inactive

How did CC1(c2ccccc2)CC(c2ccccc2)=Nc2ccccc2N1 (configuration not stated) do in these assays?
HttQ103 aggreg: inactive[9.22 µM]; HTT cytoprotect: inactive[10 µM]

Results for CC1(C)S[C@@H]2[C@H](NC(=O)[C@@H](N)c3ccccc3)C(=O)N2[C@H]1C(=O)O[C@H]1OC(=O)c2ccccc21 ?
HttQ103 aggreg: inactive; HTT cytoprotect: inactive; ALDH1A1 block: 2.8µM; KinaseGlo FLuc: inactive; HPGD block: inconclusive; Lamin A splicing: inconclusive

Results for O=C(c1ccccc1F)N1CCN(c2ncccn2)CC1 ?
HttQ103 aggreg: inactive; HTT cytoprotect: inactive; ALDH1A1 block: inconclusive; KinaseGlo FLuc: inactive; HPGD block: inactive; Lamin A splicing: inactive

Results for Cc1ccc(S(=O)(=O)N/N=c2\oc3ccccc3cc2C(=O)Nc2cccc(C)c2)cc1 ?
HttQ103 aggreg: inactive; HTT cytoprotect: inactive[10 µM]; ALDH1A1 block: 0.16µM; KinaseGlo FLuc: inactive; HPGD block: inactive; Lamin A splicing: inactive

How did COc1ccccc1OCc1nc2ccccc2[nH]1 do in these assays?
HttQ103 aggreg: inactive; HTT cytoprotect: inactive[10 µM]; ALDH1A1 block: inactive; KinaseGlo FLuc: inactive; HPGD block: inactive; Lamin A splicing: inactive

How did CCN1C(=O)/C(=C\c2nc3ccccc3c(=O)n2CC)c2ccccc21 do in these assays?
HttQ103 aggreg: inactive; HTT cytoprotect: inactive[10 µM]; ALDH1A1 block: 14µM; KinaseGlo FLuc: inactive; Lamin A splicing: inconclusive

What do the screens show for `CCCCc1cc2c(cn1)=C(OC(=O)c1cccs1)C(C)(OC(=O)CC)C(=O)C=2` (configuration not stated)?
HTT cytoprotect: inactive[10 µM]; ALDH1A1 block: 3.16µM; KinaseGlo FLuc: inactive[7.66 µM]; HPGD block: inactive; Lamin A splicing: inconclusive

Bioassay records from PubChem BioAssay.
